# The supplement of paper PMC8728848
# The sample as a whole holds a higher share of the strongest signals than the screen did.
# How the values were obtained:
# Test in all cases: glycan array binding signal (z-score within array); higher = stronger binding
# [1] = tested on: Gal(b1-4)GlcNAc(b1-3)Gal(b1-4)GlcNAc(b1-3)Gal(b1-4)GlcNAc(b1-3)Gal(b1-4)GlcNAc(b1-2)Man(a1-3)[Gal(b1-4)GlcNAc(b1-3)Gal(b1-4)GlcNAc(b1-3)Gal(b1-4)GlcNAc(b1-3)Gal(b1-4)GlcNAc(b1-2)Man(a1-6)]Man(b1-4)GlcNAc(b1-4)[Fuc(a1-6)]GlcNAc; details: glycan notation: IUPAC condensed, linker removed; mutation: R125K
# Outline: (§1)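 Glycan array data came from 3228 arrays in the Consortium for Functional Glycomics database, and only arrays with an available protein sequence were kept. Glycan names were put into IUPAC-condensed notation, and columns mapping to the same glycan were averaged. The binding signal is a within-array Z-score, averaged across arrays of one protein sequence run at different concentrations or buffers and across linkers. A negative Z-score can be read as non-binding.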
# [2] = tested on: Gal(b1-4)GlcNAc(b1-3)Gal(b1-4)GlcNAc(b1-3)Gal(b1-4)GlcNAc(b1-3)Gal(b1-4)GlcNAc(b1-3)Gal(b1-4)GlcNAc(b1-2)Man(a1-3)[Gal(b1-4)GlcNAc(b1-3)Gal(b1-4)GlcNAc(b1-3)Gal(b1-4)GlcNAc(b1-3)Gal(b1-4)GlcNAc(b1-3)Gal(b1-4)GlcNAc(b1-2)Man(a1-6)]Man(b1-4)GlcNAc(b1-4)GlcNAc; details: glycan notation: IUPAC condensed, linker removed
# Outline: as §1
# [3] = tested on: Gal(b1-4)GlcNAc(b1-3)Gal(b1-4)GlcNAc(b1-3)[Gal(b1-4)GlcNAc(b1-3)Gal(b1-4)GlcNAc(b1-6)]GalNAc; details: glycan notation: IUPAC condensed, linker removed
# Outline: as §1
# [4] = tested on: Gal(b1-4)GlcNAc(b1-3)[GlcNAc(b1-6)]Gal(b1-4)GlcNAc; details: glycan notation: IUPAC condensed, linker removed
# Outline: as §1
# [5] = tested on: Gal(b1-4)GlcNAc(b1-6)[Gal(b1-3)]GalNAc; details: glycan notation: IUPAC condensed, linker removed
# Outline: as §1
# Gal(b1-6)Gal = details: glycan notation: IUPAC condensed, linker removed
# Outline: as §1
# Gal3S(b1-3)GalNAc = details: glycan notation: IUPAC condensed, linker removed
# Outline: as §1
# [6] = tested on: Gal(b1-4)GlcNAc(b1-3)Gal(b1-4)GlcNAc; details: glycan notation: IUPAC condensed, linker removed
# Outline: as §1
# [7] = tested on: Gal(b1-4)GlcNAc(b1-3)Gal(b1-4)[Fuc(a1-3)]GlcNAc(b1-3)Gal(b1-4)[Fuc(a1-3)]GlcNAc; details: glycan notation: IUPAC condensed, linker removed
# Outline: as §1
# Gal(b1-4)Glc = details: glycan notation: IUPAC condensed, linker removed
# Outline: as §1
# [8] = tested on: Gal(b1-4)GlcNAc(b1-3)GalNAc; details: glycan notation: IUPAC condensed, linker removed
# Outline: as §1
# [9] = tested on: Gal(b1-4)GlcNAc(b1-3)[Gal(b1-4)GlcNAc(b1-6)]Gal(b1-4)GlcNAc; details: glycan notation: IUPAC condensed, linker removed
# Outline: as §1
# [10] = tested on: Gal(b1-4)GlcNAc(b1-6)Gal(b1-4)GlcNAc; details: glycan notation: IUPAC condensed, linker removed
# Outline: as §1
# Gal(b1-4)GlcNAc = details: glycan notation: IUPAC condensed, linker removed
# Outline: as §1
# Gal3S(b1-4)GlcNAc6S = details: glycan notation: IUPAC condensed, linker removed
# Outline: as §1
# Gal3S(b1-4)GlcNAc = details: glycan notation: IUPAC condensed, linker removed
# Outline: as §1
# [11] = tested on: Gal(b1-4)GlcNAc(b1-6)GalNAc; details: glycan notation: IUPAC condensed, linker removed; mutation: D138V, E140I
# Outline: as §1
# Gal3S(b1-3)GlcNAc = details: glycan notation: IUPAC condensed, linker removed
# Outline: as §1
# [12] = tested on: Gal3S(b1-3)[Fuc(a1-4)]GlcNAc; details: glycan notation: IUPAC condensed, linker removed
# Outline: as §1
# Chain of CHI3L1 (Homo sapiens), P36222 (P36222 whole entry): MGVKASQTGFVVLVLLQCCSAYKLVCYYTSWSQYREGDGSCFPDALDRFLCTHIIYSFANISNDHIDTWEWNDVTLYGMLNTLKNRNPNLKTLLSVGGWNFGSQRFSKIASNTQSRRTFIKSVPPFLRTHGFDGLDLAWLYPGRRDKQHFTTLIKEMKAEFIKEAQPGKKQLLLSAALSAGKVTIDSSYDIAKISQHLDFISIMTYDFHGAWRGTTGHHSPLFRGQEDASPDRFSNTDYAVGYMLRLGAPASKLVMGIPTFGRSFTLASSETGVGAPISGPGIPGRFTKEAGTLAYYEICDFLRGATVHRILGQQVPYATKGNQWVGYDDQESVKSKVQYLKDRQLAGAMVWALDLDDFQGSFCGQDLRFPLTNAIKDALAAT
# Chain of Neurocan (Homo sapiens), O14594 (O14594 other isoform, or with tags, fused parts or gaps): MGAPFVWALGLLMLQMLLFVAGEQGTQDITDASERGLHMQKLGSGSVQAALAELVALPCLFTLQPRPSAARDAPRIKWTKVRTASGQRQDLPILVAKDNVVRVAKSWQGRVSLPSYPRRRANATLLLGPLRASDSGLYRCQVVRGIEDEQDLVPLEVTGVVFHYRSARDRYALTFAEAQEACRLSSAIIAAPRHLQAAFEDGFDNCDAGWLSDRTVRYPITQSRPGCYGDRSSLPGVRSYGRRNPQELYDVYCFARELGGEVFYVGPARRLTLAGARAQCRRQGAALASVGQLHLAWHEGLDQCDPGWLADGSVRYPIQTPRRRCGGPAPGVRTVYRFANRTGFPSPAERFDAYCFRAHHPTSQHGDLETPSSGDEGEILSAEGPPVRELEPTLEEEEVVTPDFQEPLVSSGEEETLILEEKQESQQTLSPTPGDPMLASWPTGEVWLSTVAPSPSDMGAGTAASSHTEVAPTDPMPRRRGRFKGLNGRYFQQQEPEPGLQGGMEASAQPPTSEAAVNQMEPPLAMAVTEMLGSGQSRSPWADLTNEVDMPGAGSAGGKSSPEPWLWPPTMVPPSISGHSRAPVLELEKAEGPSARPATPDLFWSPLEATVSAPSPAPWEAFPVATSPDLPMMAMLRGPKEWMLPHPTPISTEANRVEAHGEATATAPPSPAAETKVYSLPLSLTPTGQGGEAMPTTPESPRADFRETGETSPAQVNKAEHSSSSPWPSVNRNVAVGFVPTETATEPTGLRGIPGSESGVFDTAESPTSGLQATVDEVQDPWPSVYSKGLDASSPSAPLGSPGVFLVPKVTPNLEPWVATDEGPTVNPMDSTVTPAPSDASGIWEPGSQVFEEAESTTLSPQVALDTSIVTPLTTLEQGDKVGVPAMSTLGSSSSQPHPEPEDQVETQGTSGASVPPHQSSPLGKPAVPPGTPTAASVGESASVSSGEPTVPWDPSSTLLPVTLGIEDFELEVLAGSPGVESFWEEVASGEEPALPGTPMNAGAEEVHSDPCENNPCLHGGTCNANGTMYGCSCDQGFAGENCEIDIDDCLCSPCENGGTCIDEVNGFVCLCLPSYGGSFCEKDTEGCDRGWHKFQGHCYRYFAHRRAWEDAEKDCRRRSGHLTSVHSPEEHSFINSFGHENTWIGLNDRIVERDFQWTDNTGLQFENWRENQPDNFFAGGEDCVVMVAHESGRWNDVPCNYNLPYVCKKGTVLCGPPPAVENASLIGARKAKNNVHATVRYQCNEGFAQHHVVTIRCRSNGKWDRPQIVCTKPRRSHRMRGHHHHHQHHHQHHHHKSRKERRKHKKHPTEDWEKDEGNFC
# Chain of Regenerating Gene IV (Homo sapiens), Q9BYZ8 (Q9BYZ8 whole entry, looked up): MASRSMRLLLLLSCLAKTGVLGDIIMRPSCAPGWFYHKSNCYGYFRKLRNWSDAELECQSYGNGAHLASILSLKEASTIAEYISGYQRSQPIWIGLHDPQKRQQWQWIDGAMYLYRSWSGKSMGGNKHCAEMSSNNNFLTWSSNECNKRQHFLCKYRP
# Chain of Avaren (Actinomycete K97) (chain, as listed by the source): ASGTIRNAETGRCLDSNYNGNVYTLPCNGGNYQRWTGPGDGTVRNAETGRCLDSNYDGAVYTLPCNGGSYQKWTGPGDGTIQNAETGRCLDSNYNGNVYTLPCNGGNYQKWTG
# Chain of PILRa (Mus musculus), Q2YSF3 (Q2YSF3 entry or part of it): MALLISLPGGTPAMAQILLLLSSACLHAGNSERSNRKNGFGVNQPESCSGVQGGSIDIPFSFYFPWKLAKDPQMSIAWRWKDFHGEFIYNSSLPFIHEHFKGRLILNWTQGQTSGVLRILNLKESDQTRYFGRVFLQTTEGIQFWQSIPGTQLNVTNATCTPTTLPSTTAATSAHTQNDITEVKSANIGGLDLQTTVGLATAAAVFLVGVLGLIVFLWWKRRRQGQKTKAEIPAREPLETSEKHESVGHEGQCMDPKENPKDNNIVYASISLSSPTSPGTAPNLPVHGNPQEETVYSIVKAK
# Chain of CHT (Homo sapiens) (chain, as listed by the source): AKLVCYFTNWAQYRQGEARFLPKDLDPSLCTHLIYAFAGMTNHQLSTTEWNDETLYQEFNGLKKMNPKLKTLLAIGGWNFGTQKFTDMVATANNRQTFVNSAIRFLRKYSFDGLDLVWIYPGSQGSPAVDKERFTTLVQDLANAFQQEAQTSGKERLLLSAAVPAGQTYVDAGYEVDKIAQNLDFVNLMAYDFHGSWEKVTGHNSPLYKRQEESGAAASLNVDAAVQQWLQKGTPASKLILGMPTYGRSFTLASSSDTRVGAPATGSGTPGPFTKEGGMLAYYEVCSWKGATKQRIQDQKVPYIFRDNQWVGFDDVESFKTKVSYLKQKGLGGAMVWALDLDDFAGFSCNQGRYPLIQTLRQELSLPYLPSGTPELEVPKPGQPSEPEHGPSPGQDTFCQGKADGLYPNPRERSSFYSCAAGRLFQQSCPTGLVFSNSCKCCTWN
# Chain of PILRb (Mus musculus), Q2YSF2 (Q2YSF2 entry or part of it): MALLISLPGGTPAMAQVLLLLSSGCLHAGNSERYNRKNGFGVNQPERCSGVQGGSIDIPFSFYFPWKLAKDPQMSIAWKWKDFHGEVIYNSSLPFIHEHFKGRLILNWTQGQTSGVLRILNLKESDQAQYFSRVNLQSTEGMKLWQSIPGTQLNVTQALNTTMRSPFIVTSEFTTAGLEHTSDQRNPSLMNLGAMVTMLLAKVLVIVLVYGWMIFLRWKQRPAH
# Chain of wLAT-1A (Homo sapiens), Q01650 (Q01650 whole entry): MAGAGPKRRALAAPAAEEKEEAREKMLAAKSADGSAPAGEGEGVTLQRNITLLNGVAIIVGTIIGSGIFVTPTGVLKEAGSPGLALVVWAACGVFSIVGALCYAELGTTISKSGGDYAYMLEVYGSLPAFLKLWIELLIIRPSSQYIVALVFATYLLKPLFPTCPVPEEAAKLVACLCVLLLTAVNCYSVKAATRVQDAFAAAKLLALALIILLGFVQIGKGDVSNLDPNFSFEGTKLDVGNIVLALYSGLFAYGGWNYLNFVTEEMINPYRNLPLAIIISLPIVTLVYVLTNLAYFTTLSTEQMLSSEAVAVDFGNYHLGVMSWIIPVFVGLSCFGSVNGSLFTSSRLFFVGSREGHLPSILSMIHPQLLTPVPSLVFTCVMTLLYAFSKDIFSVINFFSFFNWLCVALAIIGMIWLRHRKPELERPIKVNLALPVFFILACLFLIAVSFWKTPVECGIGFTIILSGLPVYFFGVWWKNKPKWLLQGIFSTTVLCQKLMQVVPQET
# Chain of SRLC (Mus musculus), Q8VIF6 (Q8VIF6 other isoform, or with tags, fused parts or gaps): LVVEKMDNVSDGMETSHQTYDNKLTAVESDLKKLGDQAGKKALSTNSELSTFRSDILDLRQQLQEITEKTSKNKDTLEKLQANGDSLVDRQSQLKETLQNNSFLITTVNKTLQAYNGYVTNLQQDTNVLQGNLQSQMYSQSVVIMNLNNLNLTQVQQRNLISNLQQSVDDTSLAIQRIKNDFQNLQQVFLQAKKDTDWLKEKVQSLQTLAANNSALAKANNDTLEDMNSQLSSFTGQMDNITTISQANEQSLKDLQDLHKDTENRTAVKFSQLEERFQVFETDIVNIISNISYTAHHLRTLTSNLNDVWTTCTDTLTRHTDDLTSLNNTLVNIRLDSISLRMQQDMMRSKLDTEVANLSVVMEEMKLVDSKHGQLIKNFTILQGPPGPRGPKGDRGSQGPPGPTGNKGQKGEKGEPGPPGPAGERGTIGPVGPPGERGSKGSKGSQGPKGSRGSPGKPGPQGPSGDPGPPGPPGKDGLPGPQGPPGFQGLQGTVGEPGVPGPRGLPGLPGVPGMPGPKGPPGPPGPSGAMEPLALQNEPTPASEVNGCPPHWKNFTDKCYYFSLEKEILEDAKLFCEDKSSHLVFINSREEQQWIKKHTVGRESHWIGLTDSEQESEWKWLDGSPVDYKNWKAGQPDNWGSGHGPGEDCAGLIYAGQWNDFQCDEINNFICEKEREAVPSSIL
# Chain of 6RG (Lolium perenne) (chain, as listed by the source): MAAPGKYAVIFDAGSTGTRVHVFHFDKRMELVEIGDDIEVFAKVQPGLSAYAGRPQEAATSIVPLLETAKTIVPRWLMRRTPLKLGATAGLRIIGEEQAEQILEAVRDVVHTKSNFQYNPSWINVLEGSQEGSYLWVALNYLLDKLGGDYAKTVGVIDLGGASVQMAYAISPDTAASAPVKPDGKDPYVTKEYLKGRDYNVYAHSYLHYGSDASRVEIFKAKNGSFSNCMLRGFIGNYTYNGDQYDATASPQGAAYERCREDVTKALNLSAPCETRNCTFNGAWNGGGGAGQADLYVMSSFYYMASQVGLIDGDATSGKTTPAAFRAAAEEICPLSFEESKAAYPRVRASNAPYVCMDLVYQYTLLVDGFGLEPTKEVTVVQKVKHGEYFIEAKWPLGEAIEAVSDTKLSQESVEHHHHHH
# Chain of Aggrecan (Rattus norvegicus), NP_071526 (chain, as listed by the source): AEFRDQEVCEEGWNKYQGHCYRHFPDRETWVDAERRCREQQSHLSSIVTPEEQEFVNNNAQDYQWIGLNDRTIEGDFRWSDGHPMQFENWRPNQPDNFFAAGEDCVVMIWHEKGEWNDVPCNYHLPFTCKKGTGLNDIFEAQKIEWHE
substance,measurement,setting,value
"Siglec-8 (Homo sapiens), Q9NYZ4",glycan array binding signal (z-score),[1],0.321
same,glycan array binding signal (z-score),[2],0.483
same,glycan array binding signal (z-score),[3],0.455
same,glycan array binding signal (z-score),[4]; mutation: R125K,-0.502
same,glycan array binding signal (z-score),[5],-0.099
same,glycan array binding signal (z-score),Gal(b1-6)Gal,-0.178
same,glycan array binding signal (z-score),Gal(b1-6)Gal; mutation: R125K,-0.117
same,glycan array binding signal (z-score),Gal3S(b1-3)GalNAc,0.076
Avaren (Actinomycete K97),glycan array binding signal (z-score),[3],-0.016
same,glycan array binding signal (z-score),Gal3S(b1-3)GalNAc,-0.121
"wLAT-1A (Homo sapiens), Q01650",glycan array binding signal (z-score),[6],-0.343
6RG (Lolium perenne),glycan array binding signal (z-score),[7],-0.329
"Neurocan (Homo sapiens), O14594",glycan array binding signal (z-score),[7],-0.779
same,glycan array binding signal (z-score),Gal(b1-4)Glc,-0.551
"Regenerating Gene IV (Homo sapiens), Q9BYZ8",glycan array binding signal (z-score),[8],1.48
same,glycan array binding signal (z-score),[5],0.244
"Aggrecan (Rattus norvegicus), NP_071526",glycan array binding signal (z-score),[9],-0.184
"PILRb (Mus musculus), Q2YSF2",glycan array binding signal (z-score),[9],-0.023
"PILRa (Mus musculus), Q2YSF3",glycan array binding signal (z-score),[4],-0.283
same,glycan array binding signal (z-score),[10],-0.231
"CHI3L1 (Homo sapiens), P36222",glycan array binding signal (z-score),[10],-0.141
same,glycan array binding signal (z-score),Gal(b1-4)GlcNAc,-0.122
same,glycan array binding signal (z-score),Gal3S(b1-4)GlcNAc6S,-0.093
same,glycan array binding signal (z-score),Gal3S(b1-4)GlcNAc,0.706
CHT (Homo sapiens),glycan array binding signal (z-score),[11],-0.115
MpAFP RI GFP (Marinomonas primoryensis),glycan array binding signal (z-score),Gal(b1-6)Gal,-0.336
same,glycan array binding signal (z-score),Gal3S(b1-3)GlcNAc,-0.429
"C3b (Homo sapiens), P01024",glycan array binding signal (z-score),Gal3S(b1-3)GlcNAc,1.05
"SRLC (Mus musculus), Q8VIF6",glycan array binding signal (z-score),[12],-0.081
"6RG (Lolium perenne), B9U140",glycan array binding signal (z-score),Gal3S(b1-4)GlcNAc6S,0.775
